Results on 38 molecules are retold here after paper PMC13494018.

Experiment [1] concerns the target CD276, Q5ZPR3.
Experiment [2] concerns the target VTCN1, Q7Z7D3.

Values without a mark were called inactive. The rule behind the calls is not given here.

Sequence of CD276, Q5ZPR3 (Q5ZPR3 whole entry): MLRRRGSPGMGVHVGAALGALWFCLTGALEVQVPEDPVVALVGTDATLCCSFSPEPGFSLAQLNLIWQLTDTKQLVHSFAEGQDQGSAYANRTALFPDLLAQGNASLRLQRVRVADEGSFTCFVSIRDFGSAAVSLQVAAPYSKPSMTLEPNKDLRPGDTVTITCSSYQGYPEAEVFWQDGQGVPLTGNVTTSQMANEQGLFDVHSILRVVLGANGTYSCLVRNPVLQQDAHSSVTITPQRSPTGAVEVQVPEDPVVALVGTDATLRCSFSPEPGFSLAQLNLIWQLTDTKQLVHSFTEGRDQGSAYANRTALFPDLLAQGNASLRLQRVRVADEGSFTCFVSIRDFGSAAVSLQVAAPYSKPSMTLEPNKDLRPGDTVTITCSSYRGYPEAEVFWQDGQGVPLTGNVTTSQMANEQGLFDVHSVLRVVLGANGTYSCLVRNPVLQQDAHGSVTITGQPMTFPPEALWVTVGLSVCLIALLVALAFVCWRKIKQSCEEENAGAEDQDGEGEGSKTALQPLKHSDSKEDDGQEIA
Sequence of VTCN1, Q7Z7D3 (Q7Z7D3 whole entry): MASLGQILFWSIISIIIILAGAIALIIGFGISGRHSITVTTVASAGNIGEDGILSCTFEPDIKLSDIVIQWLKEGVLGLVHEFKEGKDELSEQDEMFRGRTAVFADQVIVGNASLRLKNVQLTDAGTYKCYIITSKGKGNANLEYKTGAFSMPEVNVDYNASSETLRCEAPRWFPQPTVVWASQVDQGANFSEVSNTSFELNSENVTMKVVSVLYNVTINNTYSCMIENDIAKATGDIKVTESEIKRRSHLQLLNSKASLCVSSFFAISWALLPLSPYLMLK

B1: design_623_6e2e8b1f-5d9a-4413-9869-27a184816b12_1355_dldesign_0_cycle1_af2pred (protein)
chain: AVAQQALATAQRNLERAKEYAKAGDVKAATAFATTAITLAQAVAATDPALAPQAQAIIDQAQAVIEEAKA
For B1, the “binding in a display sort” value in experiment [1] is “not found”.

B2: design_376_bf9d4634-8475-4fdb-a175-1db49a23bdcd_502_dldesign_0_cycle1_af2pred (protein)
chain: GKKEKALKELEKLKKEAEELEEEGKKAGPKAYQEAGSMLIKIESALSAAKKGDEEEAEKAAKKAKEAYEKGKEKVTKLIKEEKAKKE
Turning to B2, in experiment [2], the “binding in a display sort” value was “not found”.

B3: design_376_bf9d4634-8475-4fdb-a175-1db49a23bdcd_69_dldesign_0_cycle1_af2pred (protein)
chain: ANKEEVDAAADAISEAFRLAREYVLKEGLDPKEVANKLIQGLDDIEYGLALGEELEKDPASAEAGKALKKAAELLAKI
As for B3, in experiment [2], the “binding in a display sort” value is “not found”.

B4: design_623_6e2e8b1f-5d9a-4413-9869-27a184816b12_1575_dldesign_0_cycle1_af2pred (protein)
chain: NAGQAVADALRAATEAERAAAAVDPALAAQARALLAKAMQAAVAGDDAEAIAYAAEVRALRDEVLARAAA
As to B4, the “binding in a display sort” value in experiment [1] is “not found”.

B5: design_623_6e2e8b1f-5d9a-4413-9869-27a184816b12_1352_dldesign_0_cycle1_af2pred (protein)
chain: AAEARKAEAVARAKAAAQNAKLVAEGAGEAFAAEAAEVAALAKQAATSTAEEAEKLAEQAAAKTVAMTRAAIALHAAA
On to B5, for which the “binding in a display sort” value in experiment [1] was “not found”.

B6: design_623_6e2e8b1f-5d9a-4413-9869-27a184816b12_1572_dldesign_0_cycle1_af2pred (protein)
chain: KAEEVVKIVREAAREAKKDPEKAKEYANRALGALLDLAKAGSQEAALVASQGAAKIAKKITSGASAEEIAKALEEAAKKVEEAAKKE
For B6, the “binding in a display sort” value in experiment [1] is “not found”.

B7: design_376_bf9d4634-8475-4fdb-a175-1db49a23bdcd_377_dldesign_0_cycle1_af2pred (protein)
chain: GEEVEKLYKELIKAGKEADKALELAVKIGKVDSETLQILGEASIYADNPELAKGLAERDPEKAKERIKETKKAVEEVKKLYKEYK
For the molecule B7, the “binding in a display sort” value in experiment [2] was “not found”.

B8: design_623_6e2e8b1f-5d9a-4413-9869-27a184816b12_1434_dldesign_0_cycle1_af2pred (protein)
chain: DAAAKELRERATALAGRTLLALARDPAEGERTLEEAVKELEALGKESGLEELAKEEAARLRAQYEAFRAVAEA
As to B8, the “binding in a display sort” value in experiment [1] is “not found”.

B9: design_376_bf9d4634-8475-4fdb-a175-1db49a23bdcd_214_dldesign_0_cycle1_af2pred (protein)
chain: MELLKEAEKYAKEAKEYAEKALKEPEKAEEYVKKAAEYVAKLYELAAEAYRLDKELGKKAKKLAKEARKEVKEKYKEAKK
For B9, the “binding in a display sort” value in experiment [2] is “not found”.

B10: design_623_6e2e8b1f-5d9a-4413-9869-27a184816b12_2213_dldesign_0_cycle1_af2pred (protein)
chain: AVEELLAKAKEYAAKLKELADDLEAAKALATEKREDIGQVIMAAAIVAATESPEVAARAREVQRHAWSLQR
On to B10, for which the “binding in a display sort” value in experiment [1] was “not found”.

B11: design_376_bf9d4634-8475-4fdb-a175-1db49a23bdcd_232_dldesign_0_cycle1_af2pred (protein)
chain: EKEKLEKIVEEIKKYVEEAKELAKGDISSQSKAVSLLHKAFSLAGKAIGKEAKELEDKMLNAETMEEAVKIGEELYEKFSKIAKA
As for B11, the “binding in a display sort” value in experiment [2] was “not found”.

B12: design_623_6e2e8b1f-5d9a-4413-9869-27a184816b12_2025_dldesign_0_cycle1_af2pred (protein)
chain: GEERLLAAINEGARAILEVTAPESDAQRNAVVHAFILGMVRGPEQGLADLAAAAAALSPEVAKAAVEEATKIIERYLA
Regarding B12, the “binding in a display sort” value in experiment [1] is “not found”.

B13: design_623_6e2e8b1f-5d9a-4413-9869-27a184816b12_1541_dldesign_0_cycle1_af2pred (protein)
chain: DFFEKALKAAKAALKKAEEALEKGKEDLAAAKAAVHQAQAAYVLASGLAVAAEAAGADPKVAKEAKELAEKAKELMEQGKKLAAKLA
As to B13, the “binding in a display sort” value in experiment [1] was “not found”.

B14: design_623_6e2e8b1f-5d9a-4413-9869-27a184816b12_1921_dldesign_0_cycle1_af2pred (protein)
chain: SSVAAFLAAAAQAVKAAAEQGNLAAAAAFLRAAALASDPEAGKKLEALAKAAEAATAEEGKAIAKEGAKLLKELAEEVEAK
Turning to B14, in experiment [1], the “binding in a display sort” value was “not found”.

B15: design_376_bf9d4634-8475-4fdb-a175-1db49a23bdcd_370_dldesign_0_cycle1_af2pred (protein)
chain: SLGKKLSEALRKAVRAARKAVEYMKAGDEENAEKYYKEAKEYAKELPEDVRNFVLNTMEKKIEEAKKEYA
With B15, the “binding in a display sort” value in experiment [2] is “not found”.

B16: design_623_6e2e8b1f-5d9a-4413-9869-27a184816b12_1942_dldesign_0_cycle1_af2pred (protein)
chain: AAAAATVAANAALAMAKKALEIAERAKKAGEEAPELAQSALQALDVAEALIAYATAISAAADAATKAKLAEAKKVVKEAREIAEKVIK
Take B16: the “binding in a display sort” value in experiment [1] was “not found”.

B17: design_623_6e2e8b1f-5d9a-4413-9869-27a184816b12_2057_dldesign_0_cycle1_af2pred (protein)
chain: MEVIEKLKEYGQQAIDILTGLAKAQPAVKDVAEPAAQEVREATKKAVERGEKEGEEAAKKEYEKVHALANAALARVSKLAAA
For the molecule B17, the “binding in a display sort” value in experiment [1] is “not found”.

B18: design_623_6e2e8b1f-5d9a-4413-9869-27a184816b12_2207_dldesign_0_cycle1_af2pred (protein)
chain: NPKVEELREEVRRLIAELARAGVAGTPEIAATVGAAIEQALKLLGESRETGEESLKEAIKIVKEALKAAA
In the case of B18, the “binding in a display sort” value in experiment [1] was “not found”.

B19: design_376_bf9d4634-8475-4fdb-a175-1db49a23bdcd_302_dldesign_0_cycle1_af2pred (protein)
chain: GEAEKEKLKKEIYKLYREERKKVAEAIKKGKEEGKEALEKAEKALEEKAKEAAKYPEAAQLALQYKEALKEYYEMASK
Consider B19, for which, in experiment [2], the “binding in a display sort” value was “not found”.

B20: design_376_bf9d4634-8475-4fdb-a175-1db49a23bdcd_604_dldesign_0_cycle1_af2pred (protein)
chain: SVAAITAHAEALARKAVADPANAAAYLSEARDYVLTNGDAEALRAAADVLRALGAKAPGGAAFAAAARILERAAEDIEKA
For B20, the “binding in a display sort” value in experiment [2] was “not found”.

B21: design_376_bf9d4634-8475-4fdb-a175-1db49a23bdcd_541_dldesign_0_cycle1_af2pred (protein)
chain: EEEAKKLVEKAKEKLKKAKETAKNGTAEEAAKTAKEVFKEAREYGKKLKKKGYDEEYVKKIAEYAHEAAEIYAEESNKV
Turning to B21, the “binding in a display sort” value in experiment [2] was “not found”.

B22: design_623_6e2e8b1f-5d9a-4413-9869-27a184816b12_1663_dldesign_0_cycle1_af2pred (protein)
chain: GLEEFEKIVREAAEKVIENAGDPEKQREIVLEAAKKAEEAGYSATVGAGAINARVRAEGTPEAAAIAAEVYQELRDKERA
Regarding B22, in experiment [1], the “binding in a display sort” value is “not found”.

B23: design_623_6e2e8b1f-5d9a-4413-9869-27a184816b12_1349_dldesign_0_cycle1_af2pred (protein)
chain: DRLREIAAALAKEVAEATGADPATTEKLAELLAAVLEANQQGPEAFAAAYSKLVDFTVSTGSDALLAKAGAAVSRGLRALG
In the case of B23, in experiment [1], the “binding in a display sort” value is “not found”.

B24: design_623_6e2e8b1f-5d9a-4413-9869-27a184816b12_1571_dldesign_0_cycle1_af2pred (protein)
chain: GEEAKKLAEEGDKLAEQGKAATPQEGLALLLEAAKKYSEAARLYREAGNEEEAAKAEAKLQEVNAQLNAAAKAAIAA
For the molecule B24, the “binding in a display sort” value in experiment [1] was “not found”.

B25: design_623_6e2e8b1f-5d9a-4413-9869-27a184816b12_1704_dldesign_0_cycle1_af2pred (protein)
chain: MEEALTEAFRAVAEMNRLAEEARKANPEAAEKAEEARREMSRLAIEAARSDAETAAELAKKIKEILEKTKKVVEELA
With B25, in experiment [1], the “binding in a display sort” value was “not found”.

B26: design_623_6e2e8b1f-5d9a-4413-9869-27a184816b12_1798_dldesign_0_cycle1_af2pred (protein)
chain: AAAEEKTKAYEIALETAKLLTAAAALADELAATNPEAAALAAQARQLNVDLNKTAIAGELTLELAEEYLKKAKEIAARVKALAKAA
Take B26: the “binding in a display sort” value in experiment [1] was “not found”.

B27: design_623_6e2e8b1f-5d9a-4413-9869-27a184816b12_1669_dldesign_0_cycle1_af2pred (protein)
chain: SSALQTVKGYLALGKVAATAIRSGKVELGKELAEAAIKGALEAGKEHPEVAEEAEKAAEEIRKITEEALEEVEEA
Take B27: the “binding in a display sort” value in experiment [1] was “not found”.

B28: design_623_6e2e8b1f-5d9a-4413-9869-27a184816b12_2491_dldesign_0_cycle1_af2pred (protein)
chain: TAKALAAAVEKAKELAAIVAEVQGDGAFGAAMVNTLANYAAAAGVPQALVDRARAAAKEALASADGAKVALAELKALAAEFKAA
On to B28, for which the “binding in a display sort” value in experiment [1] was “not found”.

B29: design_376_bf9d4634-8475-4fdb-a175-1db49a23bdcd_425_dldesign_0_cycle1_af2pred (protein)
chain: DEEDEKNLEKVKRIYERAKELAKEGLEAIKKGTSKTKALYGAAKLERAAEAAKAASGGKHKEEMKKIAEESKKLAKELEEASKTY
On to B29, for which the “binding in a display sort” value in experiment [2] was “not found”.

B30: design_376_bf9d4634-8475-4fdb-a175-1db49a23bdcd_538_dldesign_0_cycle1_af2pred (protein)
chain: EAAELAALKAAGKAMAAVVKAADPALGAKVAATVEAGAKGTPAEFKKALQDAIGAVLLENPEAGRAAAKAAKDTYKAAKAA
For B30, the “binding in a display sort” value in experiment [2] was “not found”.

B31: design_623_6e2e8b1f-5d9a-4413-9869-27a184816b12_1410_dldesign_0_cycle1_af2pred (protein)
chain: SEELRERARELREEAERAEREAREAAERGDAERVREQLRRLSRLAAEAARLANQATAAGDEETAAEANEALARAVEAMERAQEWAE
Consider B31, for which the “binding in a display sort” value in experiment [1] was “not found”.

B32: design_623_6e2e8b1f-5d9a-4413-9869-27a184816b12_2159_dldesign_0_cycle1_af2pred (protein)
chain: AAAAAAKVAEAAAKAMLRTAKAILKESKASGGAKAPDALAAAEVALALADDLERQGGDPKTAEKLKKEAKAVAAEAKKVAA
For the molecule B32, the “binding in a display sort” value in experiment [1] was “not found”.

B33: design_376_bf9d4634-8475-4fdb-a175-1db49a23bdcd_487_dldesign_0_cycle1_af2pred (protein)
chain: DIKEELKKLAEEVKKLAKEVAELSKKDKEEAKVKAEEAEKLAEKALELAVKAIKEDEEAREVAHEAITEAFYALSVADAAK
Take B33: the “binding in a display sort” value in experiment [2] was “not found”.

B34: design_623_6e2e8b1f-5d9a-4413-9869-27a184816b12_1758_dldesign_0_cycle1_af2pred (protein)
chain: AEKVKELAKKAEELAKKAEKAAKESLAKAEKYAAKADELAREVNREAQKVATSGEAGEALLKALEAQAKARKALAEAKAKAEA
As for B34, the “binding in a display sort” value in experiment [1] was “not found”.

B35: design_376_bf9d4634-8475-4fdb-a175-1db49a23bdcd_110_dldesign_0_cycle1_af2pred (protein)
chain: VEELVEKVKKETAKKVWESTDLSAEEKEKVADELEALAKELAKISPEAAKAAKKAAAVVKRFAEDEKKAE
On to B35, for which the “binding in a display sort” value in experiment [2] was “not found”.

B36: design_376_bf9d4634-8475-4fdb-a175-1db49a23bdcd_131_dldesign_0_cycle1_af2pred (protein)
chain: DLEEELKKLIEKALKGNLEEALKALDEAVKLVEEKLSKTTADTAKEIAKAGKENAKKAETEEEARKNIAKALKTIKRIALLDAE
Regarding B36, in experiment [2], the “binding in a display sort” value was “not found”.

B37: design_623_6e2e8b1f-5d9a-4413-9869-27a184816b12_1445_dldesign_0_cycle1_af2pred (protein)
chain: EEAVLERIRALGEEGAALFQAAIKAAVAGDVAAAEALLKAGREKFEEAIALGEATSPRARELAEEVRRRMEAGEKIAQLAIEGAKA
As to B37, the “binding in a display sort” value in experiment [1] was “not found”.

B38: design_623_6e2e8b1f-5d9a-4413-9869-27a184816b12_1750_dldesign_0_cycle1_af2pred (protein)
chain: DLLEQARIAANSTVALKKTTKEILAKSTPESAEKVAEVAVELAKQAKELGKKAGTKEAKELAKKAEKAAKEAVEAVKKAKA
Take B38: in experiment [1], the “binding in a display sort” value is “not found”.
